Sampled rows, rich in hits. Any-hit rate of the full collection: about 2.7%.
GLP1R ag – activates the human GLP-1 receptor; HEK293 GLP-1R CRE-luciferase, luminescence, 4-6 h; cells express a hypersensitive GLP-1R form; Potency, µM (highest dose often 45.6 µM), actives largely listed as activators; 0.007% of 380,000 active; AID 624172
TrxR1 inh – inhibitors of rat thioredoxin reductase 1 | O89049 | recombinant rTrxR1, NADPH fluorescence consumption, selenite substrate | Potency, µM (doses to about 114 µM), usual class: inhibitors | 1% of 390,000 active | AID 588453; note: nearly all actives have a fitted effect of over 65% in size
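Rat TrxR1 (90 nM in the dispensed reagent) was pre-reduced with 400 uM NADPH for 5 min at room temperature, then incubated with compound for 15 min. After 400 uM selenite was added, NADPH fluorescence (Ex 340/Em 450 nm) was followed for 8 min.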
mIDH1 inhibitor – human IDH1 R132H inhibition; Potency, µM (highest dose often 76.6 µM), actives largely listed as inhibitors; AID 602179; O75874; IDH1-R132H enzyme, NADPH consumption, diaphorase/resazurin fluorescence; 0.093% of 390,000 active; note: nearly all actives have a fitted effect of over 65% in size
Target sequence (O75874 whole entry R132H, stated change not applied): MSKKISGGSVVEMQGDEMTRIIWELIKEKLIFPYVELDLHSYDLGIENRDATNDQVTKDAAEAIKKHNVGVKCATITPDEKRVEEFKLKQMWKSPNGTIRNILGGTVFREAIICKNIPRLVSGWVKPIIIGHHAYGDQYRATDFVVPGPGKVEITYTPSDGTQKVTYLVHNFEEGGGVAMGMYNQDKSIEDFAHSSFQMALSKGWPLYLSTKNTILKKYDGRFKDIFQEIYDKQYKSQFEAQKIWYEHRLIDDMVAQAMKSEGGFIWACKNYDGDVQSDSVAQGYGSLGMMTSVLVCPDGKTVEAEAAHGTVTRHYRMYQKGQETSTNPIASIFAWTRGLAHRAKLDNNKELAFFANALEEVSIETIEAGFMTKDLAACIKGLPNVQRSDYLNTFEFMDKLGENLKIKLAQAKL
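IDH1-R132H (0.5 ug/mL) preincubated 30 min with compound, then NADPH (0.016 mM) and alpha-KG (2 mM) added; 80 min at RT, pH 7.5. Remaining NADPH coupled via diaphorase/resazurin to fluorescence (540/590 nm); concentration-response curves normalized to no-enzyme control.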
HEK293 tox – cytotoxic in the GLP-1 receptor inverse agonist counter-screen; HEK293 cAMP-luciferase reporter cells, luminescence, 24 h; Potency, µM (top dose mostly 38.3 µM), hits mostly inhibitors; 0.13% of 410,000 active;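 note: loss of luciferase light is scored as toxicity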
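Cells in DMEM/10% Nu serum/1% pen-strep, 1536-well format. Pre-incubated 12 h, dosed with 23 nL compound, incubated a further 24 h. Luciferase detection, 12 min at room temp, luminescence.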
TrxR1 substrate – rat thioredoxin reductase 1 substrate activity | O89049 | purified TrxR1 substrate turnover, NADPH consumption readout | Potency, µM (doses to about 114 µM) | 0.01% of 390,000 active | AID 588456; note: nearly all actives have a fitted effect of over 50% in size
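Rat TrxR1, dispensed at 90 nM, was prereduced with 400 uM NADPH (final) for 5 min at ~22 deg C, then incubated with compound 15 min before 400 uM selenite. A first-read NADPH fluorescence drop versus no-compound background flagged substrates.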
GLP1R inv ag – inverse agonists of human GLP-1 receptor; HEK293 GLP-1R CRE-luciferase, luminescence, 24 h; GLP-1R form is constitutively active; Potency, µM (titrated, usually from 38.3 µM), usual class: inhibitors; 1.6% of 410,000 active; AID 624417; note: nearly all actives have a fitted effect of over 55% in size
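Readout was luciferase luminescence, measured 12 min after detection reagent at room temperature. Beforehand, GLP-1R reporter HEK293 cells had sat 12 h, then received compounds for 24 hr at 37 deg C.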
Each line names hits and unclear results; the compound was inactive in the other large screens; ! = a repeat was not active. Calls come from the whole dose curve; as a rule, active = well fitted curve in the direction sought with a large enough effect; inconclusive = small, poorly fitted or top-dose-only effect, or another doubt; inactive = no such curve, though single readings can be large; an effect the other way counts as inactive or inconclusive.

CCN(CC)CCN(C(=O)c1ccccc1OC)c1nc2ccc(F)cc2s1	GLP1R inv ag inconclusive
CCOC(=O)c1cccc(NC(=O)c2ncoc2-c2ccco2)c1	none (no result: GLP1R ag)
COc1cc(/C=C/C(=O)c2ccc(C)c([N+](=O)[O-])c2)cc(OC)c1O	GLP1R inv ag 10µM
CC1c2cc3c(cc2CCN1C(=O)c1ccc(Br)cc1)OCCCO3 (configuration not stated)	GLP1R inv ag 3.2µM
CC(=O)c1nnn(-c2nc(C#N)nc(N3CCOCC3)n2)c1C	none (no result: GLP1R ag, mIDH1 inhibitor, HEK293 tox, GLP1R inv ag)
c1ccc(CN2CCC(Nc3nc(-c4cccs4)nc4ccccc34)CC2)cc1	HEK293 tox inconclusive, GLP1R inv ag 7.1µM
N#Cc1cc([N+](=O)[O-])c(-n2nnc3ccccc32)c([N+](=O)[O-])c1	TrxR1 inh 16µM
Cc1ccsc1/C=C(\C(=O)c1ccc(OC(C)C)cc1)c1nc2ccccc2o1	GLP1R inv ag 3.98µM
CC1CCCC(C)N1C(=O)COC(=O)c1ccccc1O (configuration not stated)	none
Nc1ncc(Br)cc1S(=O)(=O)NCCC(=O)NCCc1ccccc1	GLP1R inv ag inconclusive
COc1ccc(C(=O)NCCn2cc(SCC(=O)Nc3ccc(F)cc3)c3ccccc32)cc1	GLP1R inv ag inconclusive
O=[N+]([O-])c1ccc(Sc2ncccn2)c([N+](=O)[O-])c1	TrxR1 inh inconclusive, HEK293 tox inconclusive, GLP1R inv ag inconclusive
Cc1sc2nc(C3CC3)nc(N3CCN(C(=O)c4ccc(F)cc4)CC3)c2c1C	GLP1R inv ag 10µM
O=C(NCc1ccc(F)cc1)C(=O)NCC(c1ccco1)S(=O)(=O)c1cccs1 (configuration not stated)	none (no result: GLP1R ag)
O=C(CC(NC(=O)c1ccccc1)c1ccccc1)OCc1nc(-c2cccc(Cl)c2)no1 (configuration not stated)	none (no result: GLP1R ag, mIDH1 inhibitor, HEK293 tox, GLP1R inv ag)
CC(C)CNC(=O)c1oc2ccccc2c1COc1ccccc1	GLP1R inv ag 5µM
CCCCCC(O)(CCN1CCCCC1)c1ccc(OCC)cc1 (configuration not stated)	TrxR1 inh 8.91µM
CCOC(=O)c1cc(-c2ccc(OC)cc2)n(CCC(=O)Nc2ccc(OC)cc2OC)c1C	GLP1R inv ag inconclusive (no result: GLP1R ag)
CCSc1ncc(Cl)c(C(=O)N(Cc2ccccc2)c2ccc(OC)cc2)n1	GLP1R inv ag 5.6µM (no result: GLP1R ag, mIDH1 inhibitor)
COC(=O)c1ccc2c(=O)n(CCCCCC(=O)NCc3ccc(Cl)cc3)c(=O)[nH]c2c1	none (no result: GLP1R ag)
Cc1nn(-c2ccccc2)c2nc(C3CC3)cc(C(=O)Nc3ccc(F)cc3)c12	none (no result: GLP1R ag)
CCCCCCCC/C=C\CCCCCCCC(=O)NCCc1ccc(O)c(O)c1	TrxR1 inh 27µM!, HEK293 tox inconclusive, TrxR1 substrate inconclusive, GLP1R inv ag inconclusive
CCCCCCNC(=O)c1c(O)c2cccc3c2n(c1=O)CCC3	none
COc1cc(NC(=O)Cn2nc3c(cc2=O)CC(C)CC3)cc(OC)c1OC (configuration not stated)	none (no result: GLP1R ag)
CNC(=O)c1c(O)c2cccc3c2n(c1=O)CCC3	HEK293 tox inconclusive, GLP1R inv ag 1.78µM
O=C(Nc1ccc(Cl)c(Cl)c1)Nc1nccs1	GLP1R inv ag 3.2µM
CC(C)N1CCc2c(sc(NC(=O)CCS(=O)(=O)c3ccccc3)c2C#N)C1	TrxR1 inh 10µM
Cc1ccc(Cn2c(C(=O)O)c(CNCc3ccccc3Cl)c3ccc(C)cc32)cc1	none
COc1ccccc1CNC(=O)CSC1=Nc2ccccc2N=C(c2ccc(F)cc2)C1	none
CCOc1ccc(N2C(=O)CC(Sc3ccccc3C(=O)O)C2=O)c([N+](=O)[O-])c1 (configuration not stated)	TrxR1 inh 28.2µM
CCn1cc(CN2CCCC(C(=O)Nc3cccc(-c4cc5ccccc5[nH]4)c3)C2)c(C)n1 (configuration not stated)	HEK293 tox inconclusive, GLP1R inv ag 11µM
CCOc1ccc2c(c1)n([O-])c1c([n+]2=O)CCCC1	TrxR1 inh 50µM
O=C(Cc1coc2cc3c(cc12)CCC3)NC1CCCCCCC1	TrxR1 inh inconclusive, GLP1R inv ag inconclusive
O=C(Cn1nc(Cc2ccncc2)c2ccccc2c1=O)Nc1cccc(C(F)(F)F)c1	GLP1R inv ag inconclusive (no result: GLP1R ag)
CC1CCC2(CC1)NC(=O)N(Cc1cccc(C(F)(F)F)c1)C2=O (configuration not stated)	GLP1R inv ag 2.24µM
CC(NC(=O)/C(C#N)=C/c1ccc(OCC(=O)O)cc1)c1ccccc1 (configuration not stated)	none
O=C(O)CCN1C(=O)c2ccccc2Sc2ncccc21	none
Cc1ccc(C(=O)/C=C/C(=O)c2ccc(C)cc2)cc1	TrxR1 inh 3.2µM, HEK293 tox inconclusive
CCOc1cc(CN2CCN(c3ccc(C(C)=O)cc3)CC2)ccc1OC	TrxR1 inh 35µM
CCCC1=Nc2cc(C(=O)NC3CCCC3)ccc2Sc2ccc(C)cc21	GLP1R inv ag inconclusive (no result: GLP1R ag)
COc1cc2c(cc1OC)n(CC(=O)c1ccc(C)cc1)c(=O)n1nc(CCn3nc(C)cc3C)nc21	none (no result: GLP1R ag)
CN(Cc1ccc(Cl)cc1)C(=O)CCl	TrxR1 inh 6.31µM, GLP1R inv ag inconclusive
C=C1C=C(C(F)F)n2ncc(C(=O)NC(C)CC)c2N1 (configuration not stated)	none (no result: GLP1R ag, mIDH1 inhibitor, HEK293 tox, GLP1R inv ag)
Cc1ccc(NC(=O)COC(=O)/C=C/c2ccc(Br)o2)cc1S(=O)(=O)N(C)C	TrxR1 inh 50µM
COc1ccccc1-c1sc2ccccc2c1-c1ccc2c(c1)OCO2	GLP1R inv ag 10µM
O=C(CSc1nc2scc(-c3ccco3)c2c(=O)n1-c1ccccc1)NCC1CCCO1 (configuration not stated)	TrxR1 inh 45µM
Cc1ccc(-c2nc(N3CCN(S(=O)(=O)c4ccc(F)cc4)CC3)c3ccc(Cl)cc3n2)cc1	none (no result: GLP1R ag, mIDH1 inhibitor, HEK293 tox, GLP1R inv ag)
CC1(C)c2ccccc2N2CC(=O)N[C@@]21/C=C/C=C/c1ccccc1	GLP1R inv ag 3.5µM
CCOC(=O)COc1ccc2ccccc2c1/C=C/[N+](=O)[O-]	TrxR1 inh 7.08µM, HEK293 tox inconclusive, GLP1R inv ag inconclusive
N#C/C(=C\c1cc(Br)ccc1F)C(=O)NC1CC1	TrxR1 inh 20µM
CCc1ccc(NC(=O)CN2CCN(C3CCCCC3)C(=O)C2=O)cc1	none (no result: GLP1R ag)
COCCNC(=S)N/N=C(\C)c1ccc(Cl)c(Cl)c1Cl	HEK293 tox 3.5µM, GLP1R inv ag inconclusive
Cc1ccc(CNC(=O)c2c(-c3ccc(Br)cc3)noc2C)o1	GLP1R inv ag inconclusive (no result: GLP1R ag)

Source: PubChem BioAssay (National Center for Advancing Translational Sciences (NCATS))
